Assay results: PubChem BioAssay (NCATS)
Results filed as inconclusive are left out. Unmarked numbers belong to inactive results. Activity calls are given as the source filed them. Calls come from the whole dose curve; as a rule, active = well fitted curve in the direction sought with a large enough effect; inconclusive = small, poorly fitted or top-dose-only effect, or another doubt; inactive = no such curve, though single readings can be large; an effect the other way counts as inactive or inconclusive.

Assays:
[1] = qHTS of pediatric cancer cell lines to identify multiple opportunities for drug repurposing: Primary screen for SJ-GBM2 cells (AID 1347091)
How it was run: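 Cell viability, CellTiter-Glo luminescence; 500-1,000 cells/well, 8- or 11-point titration, 48 h compound exposure at 37 degrees C, 5% CO2. Controls: DMSO neutral, bortezomib 2.3 µM final as positive.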

[2] = qHTS of pediatric cancer cell lines to identify multiple opportunities for drug repurposing: Primary screen for A673 cells (AID 1347092); note: nearly all actives have a fitted effect of over 45% in size
How it was run: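 Luminescence from CellTiter-Glo, taken after 15 min at room temperature, served as the proxy for metabolically active cells following 48 h treatment. Both potency and efficacy were taken from curves fitted to the titration data.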

[3] = qHTS of pediatric cancer cell lines to identify multiple opportunities for drug repurposing: Primary screen for SK-N-MC cells (AID 1347093)
How it was run: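 Metabolically active cells were quantified by ATP-dependent luminescence (CellTiter-Glo, 15 min at room temperature) following 48 h treatment. Cells had been plated at 500-1,000 per well and settled for 5 h beforehand.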

[4] = qHTS of pediatric cancer cell lines to identify multiple opportunities for drug repurposing: Primary screen for BT-37 cells (AID 1347094)
How it was run: (§1)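 Cells plated at 500-1,000/well in growth medium, compounds added after 5 h. MIPE tested at 11 points (from 0.78 nM), NPC at 8 points (from 0.59 nM). CellTiter-Glo luminescence after 48 h; concentration-response curves from primary screen.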

[5] = qHTS of pediatric cancer cell lines to identify multiple opportunities for drug repurposing: Primary screen for NB-EBc1 cells (AID 1347095)
How it was run: as §1

[6] = qHTS of pediatric cancer cell lines to identify multiple opportunities for drug repurposing: Primary screen for SK-N-SH cells (AID 1347098); note: nearly all actives have a fitted effect of over 65% in size
How it was run: (§2)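 Cells (500-1,000/well) rested 5 h, then received compounds for 48 h; metabolically active cells were measured by CellTiter-Glo luminescence. Final concentrations spanned up to 46 µM (MIPE, 11-point) or 0.59 nM-46 µM (NPC, 8-point) in primary screens, 11-point in follow-ups.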

[7] = qHTS of pediatric cancer cell lines to identify multiple opportunities for drug repurposing: Primary screen for NB1643 cells (AID 1347099); note: nearly all actives have a fitted effect of over 50% in size
How it was run: as §1

[8] = qHTS of pediatric cancer cell lines to identify multiple opportunities for drug repurposing: Primary screen for LAN-5 cells (AID 1347100)
How it was run: as §2

[9] = qHTS of pediatric cancer cell lines to identify multiple opportunities for drug repurposing: Primary screen for Saos-2 cells (AID 1347097); note: nearly all actives have a fitted effect of over 40% in size
How it was run: as §1

[10] = qHTS of pediatric cancer cell lines to identify multiple opportunities for drug repurposing: Primary screen for U-2 OS cells (AID 1347096); note: nearly all actives have a fitted effect of over 50% in size
How it was run: as §2
Potency is the fitted concentration of half-maximal effect.

| SMILES | Potency [1] | Potency [2] | Potency [3] | Potency [4] | Potency [5] | Potency [6] | Potency [7] | Potency [8] | Potency [9] | Potency [10] |
| --- | --- | --- | --- | --- | --- | --- | --- | --- | --- | --- |
| CC(=O)[C@]1(O)Cc2c(O)c3c(c(O)c2[C@@H](O[C@H]2C[C@H](N)[C@@H](O)[C@H](C)O2)C1)C(=O)c1ccccc1C3=O | 0.0833 µM (active) | 0.148 µM (active) | 0.118 µM (active) | 0.193 µM (active) | 0.0372 µM (active) | 0.192 µM (active) | 0.743 µM (active) | 0.0935 µM (active) | – | – |
| O=C(NC1CC1)c1cccc(-c2ccc3c(NC(=O)C4CC4)n[nH]c3c2)c1 | 13.2 µM (active) | 0.372 µM (active) | 0.372 µM (active) | 3.43 µM (active) | – | 1.71 µM (active) | 0.935 µM (active) | 2.09 µM (active) | 2.96 µM (active) | – |
| CC(C)[C@H](CO)Nc1nc(Nc2cccc(Cl)c2)c2ncn(C(C)C)c2n1 | 16.6 µM (active) | 14.8 µM (active) | 1.32 µM (active) | 21.7 µM (active) | – | 21.5 µM (active) | – | – | – | – |
| COc1cc(C)c(C=CC(C)=CC=CC(C)=CC(=O)O)c(C)c1C | inactive | inactive | 18.7 µM (active) | – | inactive | inactive | inactive | – | inactive | inactive |
| Nc1ccn(C2CO[C@H](CO)O2)c(=O)n1 (some centres undefined) | inactive | inactive | inactive | inactive | – | inactive | inactive | inactive | inactive | inactive |
| Nc1nc(N)c2nc(-c3cccc(O)c3)c(-c3cccc(O)c3)nc2n1 | 8.33 µM (active) | 2.35 µM (active) | 1.48 µM (active) | 21.7 µM (active) | – | 19.2 µM (active) | – | 11.8 µM (active) | 18.7 µM (active) | 23.5 µM (active) |
| OCC(O)C(O)C(O)CO (centres undefined) | inactive | inactive | inactive | inactive | – | – | inactive | inactive | inactive | inactive |
| Nc1nc(=O)n([C@H]2CSC(CO)O2)cc1F (some centres undefined) | inactive | inactive | inactive | inactive | – | inactive | inactive | inactive | inactive | inactive |
| O=C(Nc1cccc(Nc2ncc(Br)c(NCCc3cnc[nH]3)n2)c1)N1CCCC1 | 5.9 µM (active) | 11.8 µM (active) | 0.332 µM (active) | 21.7 µM (active) | – | 13.6 µM (active) | – | – | – | inactive |
| COc1cc2ncnc(Nc3cccc(Br)c3)c2cc1OC | 20.9 µM (active) | 0.0059 µM (active) | 0.0118 µM (active) | 24.3 µM (active) | – | – | 7.43 µM (active) | – | 29.6 µM (active) | – |
| O=S(=O)(O)CCSSCCS(=O)(=O)O | inactive | inactive | 10.5 µM (active) | inactive | – | – | 23.5 µM (active) | inactive | inactive | inactive |
| O=C1NC(O)CCN1[C@@H]1O[C@H](CO)[C@H](O)[C@H]1O (some centres undefined) | inactive | inactive | inactive | inactive | – | inactive | – | inactive | inactive | inactive |
| CCOc1cc2c(c(F)c1OCC)C(=N)N(CC(=O)c1cc(N3CCOCC3)c(OC)c(C(C)(C)C)c1)C2 | 23.5 µM (active) | 9.35 µM (active) | 0.833 µM (active) | 27.3 µM (active) | – | – | – | – | 14.8 µM (active) | – |
| C[C@H]1O[C@H](O[C@H]2[C@H](O)[C@@H](O)[C@@H](O[C@H]3[C@H](O)[C@@H](O)C(O)O[C@H]3CO)O[C@H]2CO)[C@H](O)[C@@H](O)[C@H]1N[C@H]1C=C(CO)[C@@H](O)[C@H](O)[C@@H]1O (some centres undefined) | 4.69 µM (active) | 0.187 µM (active) | 33.2 µM (active) | 1.72 µM (active) | – | inactive | – | 2.35 µM (active) | 2.35 µM (active) | inactive |
| COC(=O)C=CC(=O)OC | inactive | 7.43 µM (active) | 0.0037 µM (active) | inactive | – | 15.2 µM (active) | – | inactive | inactive | inactive |
| Cc1nc(NC(=O)N2CCC[C@@H]2C(N)=O)sc1-c1ccnc(C(C)(C)C(F)(F)F)c1 | 5.9 µM (active) | 9.35 µM (active) | 0.059 µM (active) | – | 1.48 µM (active) | – | 9.35 µM (active) | 5.9 µM (active) | – | inactive |
